# RE007 growth inh: less growth of the S. pombe RE007 Vpr strain; S. pombe RE007 Vpr strain, BacTiter-Glo ATP luminescence, 24 h; hit rate 0.21% among 360,000; Potency, µM (doses to about 92.2 µM), without a hit: at the highest dose activity change, negative = less growth, actives largely listed as inhibitors; active means well fitted falling curve with a large enough effect; inconclusive means small, poorly fitted or top-dose-only effect; inactive means no such curve, though single readings can be large or run the other way; further: nearly all actives have a fitted effect of over 50% in size
#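 Fission yeast strain RE007, carrying one chromosomally integrated HIV-1 vpr copy, was seeded at OD 0.01 in PMG+AL medium with 23 nL pinned compound. After 24 h at 30 °C and 99% humidity, viability was read by BacTiter-Glo luminescence.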
# TbPYK inhibitor: T. brucei pyruvate kinase inhibition | Q57TT1 | TbPYK enzyme, Kinase-Glo Plus ATP luminescence, 45 min | Potency, µM (top dose mostly 76.8 µM), without a hit: top-dose activity, negative = inhibition, hits mostly inhibitors | hit rate 0.12% among 410,000; further: nearly all actives have a fitted effect of over 50% in size
#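 Activity of T. brucei pyruvate kinase was followed by Kinase-Glo Plus luminescence after the enzyme reacted 45 min at room temperature with 130 uM ADP (final) and substrate. Test compounds were added before ADP at multiple concentrations.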
# Giardia FBPA inh-1: Giardia lamblia aldolase inhibition | hit rate 0.71% among 290,000 | Potency, µM (titrated, usually from 59.6 µM), without a hit: top-dose activity, negative = inhibition, most hits filed as inhibitors | purified Giardia FBPA; further: nearly all actives have a fitted effect of over 55% in size
#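 Giardia FBPA (40 nM reagent) was preincubated 10 min at RT with compound (up to 57.5 uM final), then substrate plus GAPDH/TPI/NAD/arsenate coupling system with diaphorase/resazurin was added; resorufin fluorescence (525/598 nm) was read after 20 min.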
# Sm TGR block: S. mansoni TGR enzyme inhibition; Q962Y6; purified TGR, DTNB reduction, TNB absorbance 405 nm; Potency, µM (top dose mostly 114 µM), for inactives: at the top dose activity change, negative = inhibition, hits mostly inhibitors; hit rate 3% among 360,000; further: nearly all actives have a fitted effect of over 60% in size
#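 Kinetic colorimetric format: TGR-catalysed, NADPH-driven DTNB reduction monitored via TNB absorbance. Enzyme dispensed at 20 nM; compound exposure 15 min at room temperature before reaction start.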
# LmPK inhibitor: blocks Leishmania mexicana pyruvate kinase activity. Potency, µM (series often up to 57.5 µM), inactives show at the highest dose activity change, negative = inhibition, most hits filed as inhibitors. Q27686. hit rate 0.37% among 290,000. purified LmPK, Kinase-Glo ATP luminescence, 1 h. AID 1721
#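 In 50 mM imidazole pH 7.2 with 7 mM MgCl2, LmPK (0.1 nM) turned over PEP (0.5 mM) and ADP (0.1 mM) for 1 h at room temperature. Luciferase read-out of ATP.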
# Giardia growth: blocks growth of Giardia lamblia trophozoites | shares compounds with Giardia FBPA inh-1 | Giardia lamblia trophozoite growth inhibition | Potency, µM (highest dose often 57.5 µM), for inactives: top-dose activity change, negative = inhibition, usual class: inhibitors | hit rate 5% among 1,500 | AID 2785;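 further: trophozoites exposed to compound for 48 h at 37 °C; nearly all actives have a fitted effect of over 70% in size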
# Mammalian tox: mammalian cytotoxicity of Giardia aldolase inhibitor hits | shares compounds with Giardia FBPA inh-1 | mammalian cell viability counter-screen, qHTS | Potency, µM (series often up to 57.5 µM), without a hit: at the highest dose viability change, negative = toxicity, actives largely listed as inhibitors | hit rate 4% among 1,500 | AID 2786;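 further: Chinese hamster ovary cells used as mammalian cytotoxicity surrogate; viability measured as cellular ATP by luminescence; compound exposure lasted 48 h before reading; nearly all actives have a fitted effect of over 60% in size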
# Giardia FBPA inh-2: confirmation of Giardia fructose-bisphosphate aldolase inhibitors; AID 2787; purified Giardia aldolase enzyme activity, qHTS; hit rate 5% among 1,500; shares compounds with Giardia FBPA inh-1; Potency, µM (top dose mostly 57.5 µM), for the others: at the highest dose activity change, negative = inhibition, usual class: inhibitors; further: nearly all actives have a fitted effect of over 45% in size
# Rabbit aldolase: blocks rabbit muscle aldolase in Giardia aldolase selectivity test; shares compounds with Giardia FBPA inh-1; Rabbit muscle FBPA enzyme inhibition, selectivity counter-screen; Potency, µM (highest dose often 57.5 µM), for the others: at the top dose activity, negative = inhibition, actives largely listed as inhibitors; hit rate 4% among 1,500; AID 2794; further: nearly all actives have a fitted effect of over 60% in size
# Target sequence (P00883 whole entry, looked up): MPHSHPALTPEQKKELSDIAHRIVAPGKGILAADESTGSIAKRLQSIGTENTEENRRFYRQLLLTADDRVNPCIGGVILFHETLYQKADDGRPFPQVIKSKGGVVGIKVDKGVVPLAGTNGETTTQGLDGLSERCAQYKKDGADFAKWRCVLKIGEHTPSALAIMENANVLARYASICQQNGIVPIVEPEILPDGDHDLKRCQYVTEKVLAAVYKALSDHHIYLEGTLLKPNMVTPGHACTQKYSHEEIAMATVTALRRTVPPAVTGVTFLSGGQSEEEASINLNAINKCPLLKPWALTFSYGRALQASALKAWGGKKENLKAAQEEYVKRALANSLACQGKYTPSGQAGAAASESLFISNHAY
# GAPDH counter: GAPDH inhibition flagged for Giardia aldolase hits; shares compounds with Giardia FBPA inh-1; GAPDH coupling enzyme counterscreen, biochemical, qHTS; Potency, µM (doses to about 57.5 µM), for the others: at the highest dose activity change, negative = inhibition, hits mostly inhibitors; hit rate 6% among 1,500; AID 2795; further: nearly all actives have a fitted effect of over 55% in size
# Active calls of the source: *; ? = inconclusive; · = no result given; [ ] = another dose, or the depositor's remark. Most compounds without a hit are left out; they make up all but 3.3% or so of the library. Unless noted, the call rests on the fitted dose curve; in most records, active means well fitted curve in the direction sought with a large enough effect; inconclusive means small, poorly fitted or top-dose-only effect, or another doubt; inactive means no such curve, though single readings can be large; an effect the other way counts as inactive or inconclusive. On the % scale 0 is the no-effect control and ±100 the full control effect; potency means the concentration at half of the fitted maximal effect.
SMILES,RE007 growth inh,TbPYK inhibitor,Giardia FBPA inh-1,Sm TGR block,LmPK inhibitor,Giardia growth,Mammalian tox,Giardia FBPA inh-2,Rabbit aldolase,GAPDH counter
COc1ccccc1N1CCN(C(c2cc3cc(C)ccc3[nH]c2=O)c2nnnn2C2CCCC2)CC1 (configuration not stated),-9%,0%,?,?,3%,·,·,·,·,·
S=C(Nc1ccc2nsnc2c1)N1CCCC1,4%,-8%,6.3µM*,40µM*,?,-8%,-6%,?,?,?
COc1ccc(OC)c(NC(=O)CSc2nnnn2C)c1,10%,3%,2%,2%,-6%,·,·,·,·,·
COc1cc(CN2CCN(C(=O)CC(C)C)CC2)cc(OC)c1O,7%,8%,16µM*,13µM*,-8%,?,-19%,4µM*,?,-7%
O=C(Nc1sc2c(c1C(=O)O)CCC2)c1ccc(F)cc1,-16%,-3%,14µM*,-7%,-25%,?,-14%,-26%,?,?
COc1ccccc1Cn1cc(C(=O)c2ccccc2)c(=O)c2cc(OC)c(OC)cc21,·,1%,·,9%,·,·,·,·,·,·
Cc1ccc(/C=N/n2c(-c3ccccn3)n[nH]c2=S)o1,10%,?,11µM*,45µM*,9%,-6%,6%,-6%,1%,2%
Cc1ccc([N+](=O)[O-])cc1NC(=S)NC(=O)c1c(Cl)cnn1C,-4%,5%,7.9µM*,-24%,1%,12%[38.3 µM],0%,-2%,6%,-18%
COc1ccc(CCNC(=O)c2cnn(-c3cccc(C)c3)c2C2CCN(C(=O)OC(C)(C)C)CC2)cc1OC,·,5%[15.4 µM],·,-6%,·,·,·,·,·,·
Oc1ccccc1N=Cc1c(O)ccc2ccccc12,-30%,-2%,?,28µM*,-7%,7%[38.3 µM],-14%,0.33µM*,?,-28%
Cc1c(NC(=O)c2ccccc2NS(=O)(=O)c2ccc(F)cc2)c(=O)n(-c2ccccc2)n1C,-11%,-1%,6%,-22%,2%,·,·,·,·,·
CC(C)(C)C(=O)c1cnc(Nc2ccccc2Cl)s1,-18%,-12%,-8%,-1%,?,·,·,·,·,·
CC(=O)N1CCN(C(=S)NC(=O)c2c(-c3ccccc3Cl)noc2C)CC1,25%,-15%,16µM*,-1%,2%,0%[10.4 µM],0%,-3%,9%,2%
Cc1ccc2oc(Nc3nc(C)c(C)c(C)n3)nc2c1,0%,0%,-8%,1%,2%,·,·,·,·,·
CCOC(=O)N1CCC2(O)CCCCC2C1c1ccc(F)cc1 (configuration not stated),-7%,0%,7%,7%,2%,·,·,·,·,·
Nc1nonc1-n1nnc(C(=O)N/N=C/c2ccc(F)cc2)c1-c1cccs1,-4%,-2%,·,-7%,-1%,·,·,·,·,·
Cc1ccn2c(=O)nc(SCC(=O)NCc3ccccc3)nc2c1,-12%,-4%,·,-1%,·,·,·,·,·,·
CCC1CCC2(CC1)NNC(=S)NN2,-11%,-10%,13µM*,-10%,-5%,-11%[10.4 µM],6%,-6%,2%,5%
COc1cccc([C@@H]2Oc3ccc(OC)cc3/C(=N/O[C@@H](C)CN3CCCc4nc(C)c(C)cc43)[C@@H]2O)c1,·,·,-4%[12.9 µM],·,·,·,·,·,·,·
CC(=O)N1CCN(C(=O)CSc2nc3c(cnn3-c3ccccc3)c(=O)[nH]2)CC1,-4%,-8%,40µM*,20%,2%,?,-6%,1%,9%,6%

# Screens (PubChem BioAssay)
